Pyk2 oligo antag: antagonists of human Pyk2 oligomerization | Q14289 | Q293 cells, Pyk2 FERM NanoBiT luminescence; active compounds read low | z-score (the deposit names both 25 µM and 10 µM) | 0.83% of 99,000 active;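 active = Z-score of -3 or lower, scaled per plate to the spread of control and sample wells; inactive = z-score above -3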;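 note: negative z-score means lost luminescence so less FERM oligomerization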
Mac1 fbg inh: blocks human CD11b/CD18 adhesion to fibrinogen. P05107+P11215. 0.54% of 93,000 active. inhibition, % at 10 µM. K562 CD11b/CD18 adhesion to fibrinogen, ATPlite luminescence; Mn2+ added to activate the integrin;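 active = primary inhibition of 50% or more at 10 µM, then 40% or more on retest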
FAK inh: inhibitors of human focal adhesion kinase; AID 727; biochemical FAK kinase activity assay; inhibition, %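 (tested at 7 µM)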; Q05397; 0.84% of 97,000 active;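 note: 0% = DMSO and 100% = reference compound high control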
Target sequence (Q05397 whole entry, looked up): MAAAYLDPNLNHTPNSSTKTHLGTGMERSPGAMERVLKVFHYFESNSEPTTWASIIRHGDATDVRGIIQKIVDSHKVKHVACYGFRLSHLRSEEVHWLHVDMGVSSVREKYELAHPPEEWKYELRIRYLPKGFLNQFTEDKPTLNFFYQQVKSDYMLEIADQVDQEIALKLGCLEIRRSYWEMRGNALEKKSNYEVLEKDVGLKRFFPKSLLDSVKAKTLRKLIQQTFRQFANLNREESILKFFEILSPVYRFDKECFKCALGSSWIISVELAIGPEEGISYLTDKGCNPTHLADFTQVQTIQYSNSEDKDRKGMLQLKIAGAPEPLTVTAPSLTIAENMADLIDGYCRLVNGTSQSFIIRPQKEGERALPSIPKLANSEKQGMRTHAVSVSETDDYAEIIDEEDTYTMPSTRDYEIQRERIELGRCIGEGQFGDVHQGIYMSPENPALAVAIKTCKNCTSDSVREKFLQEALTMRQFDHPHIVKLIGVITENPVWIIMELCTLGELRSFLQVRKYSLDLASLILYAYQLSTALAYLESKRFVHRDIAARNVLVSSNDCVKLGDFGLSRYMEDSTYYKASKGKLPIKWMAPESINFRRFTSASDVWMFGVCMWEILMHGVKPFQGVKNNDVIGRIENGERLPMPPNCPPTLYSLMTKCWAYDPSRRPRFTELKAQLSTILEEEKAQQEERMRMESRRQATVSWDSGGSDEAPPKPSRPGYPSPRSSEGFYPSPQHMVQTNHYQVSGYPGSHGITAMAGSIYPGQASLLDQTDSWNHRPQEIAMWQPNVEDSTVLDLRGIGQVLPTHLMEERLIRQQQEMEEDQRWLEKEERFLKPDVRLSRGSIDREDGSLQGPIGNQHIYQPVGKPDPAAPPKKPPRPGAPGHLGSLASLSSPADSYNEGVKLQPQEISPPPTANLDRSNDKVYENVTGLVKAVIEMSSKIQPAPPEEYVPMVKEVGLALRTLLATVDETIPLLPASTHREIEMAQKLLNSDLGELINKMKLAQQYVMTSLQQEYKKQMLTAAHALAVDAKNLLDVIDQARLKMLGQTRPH
Mac1 fbg enh: increases human CD11b/CD18 adhesion to fibrinogen. K562 CD11b/CD18 adhesion to fibrinogen, ATPlite luminescence. activation, % at 10 µM. 0.07% of 93,000 active;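 active = 10 µM primary screen giving 50% or more activity, confirmed by 40% or more on retest at that dose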
FAK inh confirm: confirmation of human focal adhesion kinase (FAK) inhibitors; shares compounds with FAK inh; FAK kinase biochemical inhibition assay; inhibition, % at 7 µM; 28% of 750 active
An asterisk follows results filed as active; / = no result shown. Compounds with a hit are over-represented: about 1.8% of the library has one in this group of screens. Cut-off read from the data, not from the text of the source, unless noted: active = inhibition above about 19%; inactive = the rest.

SMILES | Pyk2 oligo antag | Mac1 fbg inh | FAK inh | Mac1 fbg enh | FAK inh confirm
Cc1ccc(C(=O)c2coc3cc([N+](=O)[O-])c(O)c([N+](=O)[O-])c23)cc1 | / | 78 | / | -7 | /
COC(=O)C(NC(=O)c1ccccc1)(Nc1cc(C)cc(C)n1)C(F)(F)F (stereo not drawn) | 0.49 | / | -1 | / | /
COc1ccc(C(=O)NCC(=O)OCc2cccc(Br)c2)cc1 | 0.63 | / | -12 | / | /
CCN(CCO)c1nc(SC)nc2c1sc1nc(-c3ccco3)c3c(c12)CCC3 | -0.67 | 1 | 72* | 117* | 1
CN1/C(=N\O)c2cccc3cccc1c23 | -0.48 | -1 | 21* | -3 | 8
CCc1ccc2nc(SCC(=O)N(CC)CC)c(C#N)cc2c1 | -0.95 | -11 | 41* | -2 | 27*
COc1ccc2oc(=O)c(-c3nnc(NCc4ccco4)s3)cc2c1 | 1.1 | -6 | 21* | 73 | 5
CSc1nc(NCC(C)C)c2c3c(sc2n1)CN(C)CC3 | 0.24 | -18 | 5 | -1 | /
COc1ccc(N2Cc3cccc(C(=O)N4CCN(C(=O)c5ccco5)CC4)c3C2=O)cc1 | / | -10 | 49* | 24 | 2
O=C(Nc1cccnc1)c1ccc(S(=O)(=O)N2CCCCCC2)cc1 | 1.3 | -3 | 3 | 3 | /
CCc1nc(SCC(=O)NNC(=O)C(C)C)c2ccccc2n1 | 0.54 | -10 | 42* | 4 | 19
CCCN(CC(=O)Nc1cc(Cl)ccc1Cl)C(=O)/C=C/c1ccco1 | / | 7 | / | -4 | /
COc1ccc(O)c(/C=N/NC(=O)c2ccc(OCc3cccc(Br)c3)cc2)c1 | 1.5 | / | 19* | / | 9
Cc1ccccc1-n1c(SCc2ccccn2)nc2n[nH]c(C)c2c1=N | -2.9 | 3 | 30* | 11 | 10
N#Cc1cccc(NC(=O)CSc2ccc3c4c(cccc24)C(=O)c2ccccc2-3)c1 | -1.1 | -2 | 27* | 62 | 22*
O=C(Cc1ccccc1)Nc1ccc(N2CCCC2)cc1 | -0.33 | 3 | 30* | 7 | 16
O=C(Nc1ccccc1N1CCCCC1)c1ccco1 | -0.16 | / | 24* | / | 9
CCc1cc(=O)oc2cc(C)c(CN3CCCC3)c(O)c12 | -0.52 | -10 | 29* | 1 | 2
CCCCn1c(SCC(N)=O)nc2c(sc3ccccc32)c1=O | -1.9 | 15 | 5 | -3 | /
O=[N+]([O-])c1ccc(N2CCN(S(=O)(=O)c3ccc(Cl)cc3)CC2)cc1NCc1cccnc1 | -2.8 | 2 | 2 | -3 | /
O=C1Nc2ccccc2Nc2ncccc21 | 0.11 | -1 | 39* | -4 | 12
CC(C)Cn1c(-c2csc3c2CCCC3)n[nH]c1=S | -0.68 | / | -5 | / | /
CSc1nc(NCc2ccccc2)c2c3c(sc2n1)CN(C)CC3 | -1 | -10 | 21* | -2 | 6
COCCNC(=O)C(c1ccc(C)o1)N(C(=O)c1snc(C(N)=O)c1N)c1ccc(C)cc1 (stereo not drawn) | 0.85 | -24 | 14 | -4 | /
O=C1NC(=O)/C(=C\c2ccc(Oc3ccc([N+](=O)[O-])cn3)cc2)S1 | / | 56 | / | -1 | /
SMILES | Pyk2 oligo antag | Mac1 fbg inh | FAK inh | Mac1 fbg enh | FAK inh confirm
COc1ccc(/C=C/C(=O)c2ccccc2)cc1Cn1nnc2ccccc21 | / | 23 | / | -4 | /
O=C(c1ccccc1)[C@@H]1[C@@H](C(=O)c2ccc(F)cc2)[C@@]2(C(=O)Nc3ccccc32)[C@H]2c3ccccc3C=CN12 | / | 9 | / | 18 | /
CC/C(=N\NC(=O)c1ccc(-c2ccccc2)cc1)C12CC3CC(CC(C3)C1)C2 | -0.56 | 3 | -3 | -3 | /
Cc1cc(S(=O)(=O)Nc2nc(CN3CCOCC3)nc3sc4c(c23)CCCC4)ccc1F | 7 | 2 | -3 | -6 | /
O=P(O)(O)c1ccccc1OCCCCCOc1ccccc1P(=O)(O)O | 1.3 | 10 | 88* | 1 | 66*
Cc1cccc(C(C)C)c1NC(=O)c1ccc(CN(c2ccccc2)S(=O)(=O)c2ccccc2)cc1 | / | 9 | / | 6 | /
Cc1cc([N+](=O)[O-])c2[nH]c(C(=O)N/N=C/c3ccccc3C(=O)O)c(-c3ccccc3)c2c1 | -3* | / | 29* | / | -5
Cc1nnc(NCc2ccncc2)c2ccccc12 | -0.05 | / | 23* | / | 7
CCOC(=O)c1ccc(Nc2nc(-c3cccnc3)nc3ccccc23)cc1 | -3.5* | 6 | 22* | 9 | 10
CCCCCN(C(=O)NC(=O)Nc1ccccc1C)S(=O)(=O)c1ccccc1 | / | -12 | / | -1 | /
Cc1cc(-c2csc(NC(=O)c3ccc(=O)n(C)n3)n2)c(C)n1CC1CCCO1 (stereo not drawn) | 1.9 | -13 | 22* | 26 | 5
COc1ccccc1N1CCN(c2nc3ccccn3c(=O)c2C=O)CC1 | 0.7 | 3 | -2 | 3 | /
Cc1sc(NC(=O)c2sc3nc4c(C)cccc4cc3c2N)c(C#N)c1C | -0.46 | / | 29* | / | 7
Cc1ccc2nsnc2c1S(=O)(=O)Nc1cccc2nsnc12 | -1.6 | -8 | 71* | -1 | 48*
C=C(C)CN(CC)C(=O)COc1ccc(S(=O)(=O)Nc2ccc(OC)cc2)cc1 | 1.1 | 16 | 30* | 0 | 0
Cn1cnnc1SCC(=O)Nc1sc2c(c1C(N)=O)CCC2 | 0 | / | 23* | / | 6
CCCCNc1oc(-c2ccc(OC)cc2)nc1S(=O)(=O)c1ccccc1 | 0.65 | -7 | 3 | 1 | /
O=C(Nc1nnc(C2CC2)s1)c1ccc(Cl)c(S(=O)(=O)N2CCc3ccccc3C2)c1 | / | 101 | / | -6 | /
COC(=O)c1sccc1NC(=O)c1c(C)c(-c2cccc(Cl)c2)nc2ccccc12 | / | -14 | / | 19 | /
COc1ccc(-c2oc3ncnc(NCCCN4CCOCC4)c3c2-c2ccc(OC)cc2)cc1 | -1.8 | -2 | 34* | 17 | 9
COc1cccc(C(=O)Nc2c(C(N)=O)oc3ccccc23)c1 | / | -16 | 21* | 5 | 8
CCOC(=O)C1=C(c2ccccc2)OC(N)=C(C#N)C1c1cccs1 (stereo not drawn) | -1.1 | 8 | 26* | -1 | 20*
O=C(O)c1ccc2c(=O)n3c(nc2c1)/C(=C/c1ccccc1C(F)(F)F)CCCC3 | / | 16 | / | -1 | /
Nc1ncnc2nc(SCc3ccc(Cl)cc3Cl)[nH]c12 | 0.24 | 3 | 25* | 2 | 16
Cc1c(C)n(C(=O)CSc2nc3ccccc3[nH]2)c2ccccc12 | 0.27 | -18 | 3 | -1 | /
SMILES | Pyk2 oligo antag | Mac1 fbg inh | FAK inh | Mac1 fbg enh | FAK inh confirm
CN(C(=O)c1ccco1)c1nc2c(s1)CCCC2 | 0.83 | 10 | 0 | -1 | /
CC1Cc2ccccc2N1C(=O)CSc1nnc(-c2ccccc2)c(-c2ccccc2)n1 (stereo not drawn) | -1.4 | / | 3 | / | /
c1ccc2c(c1)ncn2-c1ccc(-c2ccnc(-c3ccncc3)n2)cc1 | 0.23 | / | 29* | / | 10
CCc1ccc2nc3n[nH]c(N)c3cc2c1 | 0.53 | / | 40* | / | 20*
O=C(Cc1cccs1)Nc1ccc(S(=O)(=O)N2CCCCC2)cc1 | -1.1 | 8 | 23* | 1 | 9
CCOCCOC(=O)c1ccc(-n2cncn2)nc1 | -0.48 | 0 | 0 | 0 | /
Clc1ccc2[nH]c3c(NCC4CCCO4)ncnc3c2c1 (stereo not drawn) | / | 44 | 22* | -5 | 10
CC(=O)n1nc(-c2cccc(C)c2)nc1SCC(=O)Nc1ccccc1 | 0.62 | -37 | 19* | 5 | 9
CCC(c1nnnn1Cc1cccs1)N1CCN(c2nc3ccccc3s2)CC1 (stereo not drawn) | -2.7 | 12 | / | 3 | /
COc1ccc2c(CC(=O)Nc3cccc(S(=O)(=O)N4CCOCC4)c3)coc2c1 | / | 10 | / | 18 | /

Source: PubChem BioAssay (several laboratories)
